From the supplement of paper PMC11402862

Test system: PPARgamma LBD (GAL4 fusion)
Test: luciferase reporter transactivation, fold of solvent control; higher = stronger receptor activation
Conditions: HEK293T, exposure time: 24 h
Procedure: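 HEK293T cells were transiently transfected with a GAL4-DBD fused to the ligand-binding domain of a human nuclear receptor (PPARα, PPARγ, PPARδ, FXR, LXRα, PXR, RARα or CAR), the GAL4-(UAS)5-TK firefly luciferase reporter and a Renilla luciferase normalisation plasmid. Cells were exposed to compound for 24 h in 0.5% DMSO. Firefly/Renilla luciferase was expressed as fold of the solvent control (=1). Values are the mean of 2-3 biological replicates; receptor agonists were used as positive controls.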

Compound | luciferase reporter transactivation (concentration: 1 µM) | luciferase reporter transactivation (concentration: 5 µM) | luciferase reporter transactivation (concentration: 10 µM) | luciferase reporter transactivation (concentration: 25 µM) | luciferase reporter transactivation (concentration: 50 µM) | luciferase reporter transactivation (concentration: 100 µM) | luciferase reporter transactivation (concentration: 250 µM) | luciferase reporter transactivation (concentration: 500 µM)
O=C(O)C(F)(F)C(F)(F)C(F)(F)C(F)(F)F [perfluoropentanoic acid] | 1.01 | 1.01 | 0.918 | 0.953 | 0.925 | 0.858 | 0.947 | 1.11
OCCC(F)(F)C(F)(F)C(F)(F)C(F)(F)C(F)(F)C(F)(F)F [6:2 fluorotelomer alcohol] | 1.1 | 1 | 0.973 | 1.1 | 1.09 | 0.563 | 1.25 | 1.1
O=S(=O)(O)CCC(F)(F)C(F)(F)C(F)(F)C(F)(F)C(F)(F)C(F)(F)C(F)(F)C(F)(F)F [8:2 fluorotelomer sulfonic acid] | 0.851 | 0.861 | 0.922 | 0.905 | 1.04 | 1.31 | 1.04 | 0.846
O=S(=O)(O)CCC(F)(F)C(F)(F)C(F)(F)C(F)(F)C(F)(F)C(F)(F)F [6:2 fluorotelomer sulfonic acid] | 1.45 | 1.66 | 1.6 | 1.57 | 1.9 | 2.81 | – | –
Cc1c(C)c2c(c(C)c1O)CCC(C)(COc1ccc(CC3SC(=O)NC3=O)cc1)O2 (stereo unspecified) [troglitazone] | – | – | 27.7 | – | – | – | – | –
